Screens: PubChem BioAssay, Broad Institute
PAX8 reporter: inhibitors of PAX8-driven TPO luciferase reporter, primary screen, RMG-I cells, single concentration | SteadyGlo, 24 h | inhibition, % at 12.6 µM | 360,000 tested, 1.2% active;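 active = mean replicate inhibition at least 60% with every replicate also reaching 60%; inconclusive = only one of the two criteria is met; inactive = mean below 60% and not all replicates reaching 60%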;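 also: luciferase light reporting Pax8 driven TPO promoter activity; plate controls were median of neutral control wells for no effect and mitoxantrone controls for full effect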
MITF TRPM1 HTS: activators of MITF-driven TRPM1 promoter reporter, primary screen, cell-based, SK-MEL-5, luciferase, single point; SK-MEL-5 TRPM1-promoter luciferase, 24 h; % of positive control, neutral wells = 0; AID 588334, 2011; activation, % at 12.5 µM; 300,000 tested, 0.75% active;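 active = mean activation of at least 80% with every replicate also reaching 80%; inconclusive = mean reaches 80% but some replicate falls short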;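 also: 0% = neutral control wells and 100% = parthenolide positive control wells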
esBAF inh: Bmi1 luciferase reporter increase in mESCs, primary screen, esBAF inhibitor project, mouse ES cells, Bmi1 luciferase knock-in, single point | 24 h; 100% = twice the neutral-well signal | reporter increase, % at 12.5 µM | 350,000 tested, 2% active | AID 602393, 2012; in the data active = activation above about 40%; inconclusive = no clear call, values can overlap the other calls;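 also: 0% = median of the plate's neutral control wells and 100% = double that signal; a rise in the Bmi1 reporter signal indicates esBAF inhibition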
TRPM1 prom inh: inhibitors of MITF-dependent TRPM1 promoter reporter, primary screen, cell-based, SK-MEL-5, single point, luciferase. inhibition, % at 12.5 µM. 330,000 tested, 0.83% active. AID 488899, 2010. SK-MEL-5 TRPM1 promoter luciferase, 24 h;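 active = mean inhibition across replicates of 60% or more, whatever share of single replicates reaches that level; inconclusive = some that reach 60%, reason not given; inactive = mean inhibition across replicates below 60%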
Wnt bcat act: Wnt/beta-catenin pathway activators, primary screen, cell-based, plate reader, single point | Wnt/beta-catenin reporter cell assay, activator | activation, % at 9.35 µM | 300,000 tested, 1.2% active; in the data active = activation above about 30%, passing the limit was not always enough; inconclusive = no clear call, values can overlap the other calls;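 also: 0% = neutral control wells and 100% = positive control wells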
EWS-Fli inh: EWS/Fli-driven NR0B1 reporter inhibitors, primary screen, A673 cells, NR0B1 luciferase, luminescence, MLPCN library; 350,000 tested, 0.67% active; viability-normalised; inhibition, % at 12.6 µM;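 active = mean inhibition of at least 50% after viability correction, with every replicate also passing that limit; inconclusive = mean reaches 50% but only one of two replicates passes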;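 also: firefly luciferase signal divided by Alamar Blue viability fluorescence both relative to DMSO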
An asterisk follows results filed as active; u = inconclusive; x = not tested or not shown; ! = a repeat was not active. A selection: hits, their analogues and other compounds. The true share with any hit is near 4%.

SMILES | PAX8 reporter | MITF TRPM1 HTS | esBAF inh | TRPM1 prom inh | Wnt bcat act | EWS-Fli inh
COc1ccc([Si](C)(C)[C@@H]2[C@@H](CC(=O)N3Cc4ccccc4C[C@H]3CO)O[C@]3(C(=O)N(C)c4c(Br)cc(C)cc43)[C@H]2C)cc1 | 81* | x | x | x | x | -1
C[C@@H]1CCCCO[C@H](CN(C)C(=O)Nc2ccc(F)cc2)[C@@H](C)CN([C@@H](C)CO)C(=O)c2cc(NS(=O)(=O)c3ccc(Cl)cc3)ccc2O1 | 83* | x | -1 | x | x | 7
COc1cc(-c2nnc(COC(=O)C3c4ccccc4Oc4ccccc43)o2)cc(OC)c1OC | x | 13 | -7 | -14 | x | x
C[C@H](CO)N1C[C@H](C)[C@H](CN(C)Cc2ccc(C(F)(F)F)cc2)OCCCC[C@H](C)Oc2ccc(NS(=O)(=O)c3ccccc3)cc2C1=O | 99* | x | -1 | x | x | 10
COc1ccc(NC(=O)Nc2ccc3c(c2)C(=O)N([C@H](C)CO)C[C@H](C)[C@H](CN(C)C(=O)NC2CCCCC2)OCCCC[C@H](C)O3)cc1 | 13 | x | 8 | x | x | -3
O=C(Nc1ccc([N+](=O)[O-])cc1Cl)c1cccc([N+](=O)[O-])c1 | -46 | x | 37 | x | 2 | -44
C[C@@H]1CN([C@@H](C)CO)C(=O)Cc2cc(NC(=O)Nc3ccc4c(c3)OCO4)ccc2O[C@@H]1CN(C)CC1CC1 | -2 | x | 0 | x | x | -4
CC(C)(C)c1cc2nc(NCc3cccc(Cl)c3)ccn2n1 | 12 | x | 7 | x | -2 | 15
Cc1ccc(NC(=O)Nc2nnc(-c3ccccc3)o2)cc1 | -83 | 46 | x | -46 | 12 | -38
Fc1ccccc1COc1ccc(/C=N/n2cnnc2)cc1 | -88 | x | 38 | -53 | 37* | x
Clc1cc(Br)ccc1OCCN1CCOCC1 | -13 | -2 | x | 2 | -1 | -9
O=C(C[C@@H]1CC[C@@H](NC(=O)Nc2ccc(F)cc2)[C@H](CO)O1)NCc1ccccn1 | -4 | x | -2 | x | x | 7
C[C@@H]1CN([C@H](C)CO)C(=O)c2cc(NC(=O)Nc3ccc(F)cc3)ccc2O[C@@H](C)CCCCO[C@H]1CN(C)Cc1ccc(C(F)(F)F)cc1 | 107* | x | -6 | x | x | 70*
COc1ccc(N/C(C)=C/C(=O)c2ccccc2)cc1 | -79 | 120* | x | -116 | 24 | -41
COc1ccc(/C=C/C(=O)c2c(O)cc(C)oc2=O)c(OC)c1 | x | 10 | 64* | -8 | 15 | x
Clc1ccccc1-c1ncc2ccccn12 | -30 | 3 | x | -2 | 36* | -16
OC[C@H]1O[C@@H](n2cnc3c(Nc4ccccc4)ncnc32)[C@H](O)[C@@H]1O | -15 | 45 | 36 | -45 | 11 | -40
CCc1ccccc1NC(=O)CN(C)C(=O)Cn1ncc(Cl)c(Cl)c1=O | 68* | -90 | x | 89* | -13 | 63*
N#Cc1c(NC(=O)c2ccc([N+](=O)[O-])o2)sc2c1CCC2 | -13 | -20 | 17 | 18 | 27 | -156
CN(N=Nc1ccccc1C(=O)O)C1CCCCC1 | -10 | x | -1 | x | 38* | 6
O=C(CNCCO)N1CCc2ccccc21 | x | -8 | -3 | 10 | x | x
COc1ccc(C2=CSC3=NNC4(CCCCC4)NN23)cc1 | -65 | 19 | x | -19 | 7 | -49
COc1ccc(NC(=O)Nc2nnc(-c3cccs3)s2)cc1 | -172 | 98* | x | -93 | 41* | -98
O=C(Oc1ccc(/C=N/NC(=O)c2ccccc2O)cc1)c1ccccc1 | x | 5 | 30 | -9 | x | x
COc1ccc(NC(=O)Nc2ccc3c(c2)C(=O)N([C@H](C)CO)C[C@@H](C)[C@H](CN(C)Cc2ccc(C(F)(F)F)cc2)OCCCC[C@H](C)O3)cc1 | 81* | x | 1 | x | x | 61*
SMILES | PAX8 reporter | MITF TRPM1 HTS | esBAF inh | TRPM1 prom inh | Wnt bcat act | EWS-Fli inh
CCC(=O)c1ccc(Oc2ccc(C(=O)c3ccc(C)cc3)cc2[N+](=O)[O-])cc1 | 2 | 14 | x | -15 | -1 | 13
N=c1n(CCO)c2ccccc2n1Cc1ccc(Cl)cc1 | x | 1 | 5 | -3 | x | x
C[C@H]1CN([C@@H](C)CO)C(=O)c2c(c3ccccc3n2C)-c2ccccc2CO[C@@H]1CN(C)Cc1cccc(C(F)(F)F)c1 | 82* | x | x | x | x | 3
O=C(Nc1ccccc1F)c1cc2nc(C(F)F)cc(C(F)F)n2n1 | -134 | 55 | 58* | -57 | x | x
O=C(Nc1ccc(F)cc1)N1CC(=O)N2[C@H](CO)[C@H](c3ccc(C#Cc4ccc(F)cc4)cc3)[C@H]2C1 | -15 | x | x | x | x | -4
C(=N\Nc1nc2ccccc2[nH]1)/c1ccncc1 | -144 | 14 | x | -35 | 6 | -77
N#C/C(=C\c1ccc(OC(=O)c2ccc(Br)s2)cc1)c1nc2ccccc2[nH]1 | -20 | 63 | x | -59 | x | x
COc1ccc(OC)c(-c2csc(N(Cc3ccco3)C(=O)c3cccs3)n2)c1 | x | x | 3 | -2 | x | x
Cc1c(CC(=O)N[C@H](C(=O)O)C(C)C)c(=O)oc2cc3c(cc12)CCC(C)(C)O3 | -156 | 60 | 61* | -61 | 35* | -102
Cc1ccc(C2=NN3C(=O)c4ccccc4C3C2)cc1 (centres undefined) | -77 | 31 | 39 | -27 | 39* | -88
COc1ccc(OCc2cnc(Cl)s2)cc1 | x | 40 | 29 | -41 | 2 | x
CO[C@@H]1CN(C)C(=O)c2cc(NC(=O)NC(C)C)ccc2OC[C@@H](C)N(S(C)(=O)=O)C[C@@H]1C | -8 | x | x | x | x | -4
C[C@@H]1CCCCO[C@@H](CN(C)C(=O)c2ccccc2)[C@@H](C)CN([C@H](C)CO)C(=O)c2cc(NS(=O)(=O)c3ccccc3)ccc2O1 | -3 | x | -7 | x | x | -14
CC1CCCCN1C(=O)c1cc2c(=O)n3ccccc3nc2s1 (centres undefined) | -25 | 25 | 28 | -21 | 14 | -36
O=C(NCc1ccco1)c1cc(-c2ccccc2)on1 | x | 51 | 105* | -47 | x | x
CCN(CC)c1ccc(C(NC(=O)C(C)C)c2ccc3cccnc3c2O)cc1 (centres undefined) | 93* | x | -39 | x | -24 | 45
O=C(Nc1ccccc1C(=O)Nc1nnc(C(F)(F)F)s1)c1ccccc1Cl | 63* | -15 | x | 17 | -4 | 17
CCc1cc2c(=O)n(C(C)C(=O)OC3CCCCC3)cnc2s1 (centres undefined) | x | 100* | u | -96 | 2 | x
CCc1ccc(NC(=O)CCc2c(C)nn(-c3ccc(N4CCCCC4)nn3)c2C)cc1 | -118 | 44 | 62* | -99 | 14 | -121
CC(/C=N/NC(=O)c1cc(-c2ccncc2)nc2ccccc12)=C\c1ccco1 | x | -67 | 2 | 68* | x | x
CC1C(=O)Nc2ccc(S(=O)(=O)N3CCN(c4cccc(C(F)(F)F)c4)CC3)cc2NC1=O (centres undefined) | 68* | -13 | -8 | 16 | -11 | x
C[C@@H]1CN([C@@H](C)CO)C(=O)c2cc(C#CCN(C)C)cnc2O[C@H]1CN(C)Cc1ccc(-c2ccccc2)cc1 | x | x | -4 | x | x | 73*!
Cc1cc(C)c2c(N)c(C(=O)NCC3CCCCC3)sc2n1 | x | 88* | 8 | -88 | -4 | x
